# What was measured:
# Assay in all cases: DAPPL (digital affinity profiling via proximity ligation, sequencing); 10 mM Tris-HCl pH 7.5, 50 mM NaCl, 1 mM DTT, 4% glycerol, room temperature, 30 min; GST-TFs on glutathione beads, 16-mer random dsDNA library, 0.1% formaldehyde crosslink after washing; high values mean tight binding
# FLI1 = target: T1, FLI1 (Homo sapiens, UniProt Q01543 1-452); settings: protein: recombinant; tags: N-terminal GST; dsDNA, one strand shown
# T1 sequence: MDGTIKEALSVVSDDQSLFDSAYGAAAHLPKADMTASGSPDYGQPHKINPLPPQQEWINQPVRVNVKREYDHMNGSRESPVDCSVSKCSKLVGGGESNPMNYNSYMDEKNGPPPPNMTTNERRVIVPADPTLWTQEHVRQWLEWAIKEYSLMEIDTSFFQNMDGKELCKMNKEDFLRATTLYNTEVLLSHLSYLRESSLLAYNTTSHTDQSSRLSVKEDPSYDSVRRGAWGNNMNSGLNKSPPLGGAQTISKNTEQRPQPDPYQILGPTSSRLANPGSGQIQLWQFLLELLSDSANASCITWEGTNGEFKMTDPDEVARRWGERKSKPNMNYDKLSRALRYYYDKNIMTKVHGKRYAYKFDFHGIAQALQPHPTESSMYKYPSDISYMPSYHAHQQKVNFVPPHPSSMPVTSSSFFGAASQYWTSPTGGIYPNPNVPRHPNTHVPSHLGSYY
# Outline: (§1)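 Beads coated with glutathione captured GST-fused human transcription factors that had been expressed in yeast, and the factors were then given DNA barcodes and pooled with a tag-only sample. The pools were incubated with 200 nmole of a random double-stranded 16-mer DNA library in Tris/NaCl/DTT/glycerol buffer for 30 min at room temperature, washed, crosslinked with 0.1% formaldehyde and proximity-ligated with BsaI/T4 ligase at 37 °C for 1 h. PCR amplification and Illumina NextSeq500 sequencing came last. Binding signal is each hexamer's read frequency for a factor divided by its frequency for the tag-only sample.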
# ELK1 = target: T2, ELK1 (Homo sapiens, UniProt P19419 1-428); settings: protein: recombinant; tags: N-terminal GST; dsDNA, one strand shown
# T2 sequence: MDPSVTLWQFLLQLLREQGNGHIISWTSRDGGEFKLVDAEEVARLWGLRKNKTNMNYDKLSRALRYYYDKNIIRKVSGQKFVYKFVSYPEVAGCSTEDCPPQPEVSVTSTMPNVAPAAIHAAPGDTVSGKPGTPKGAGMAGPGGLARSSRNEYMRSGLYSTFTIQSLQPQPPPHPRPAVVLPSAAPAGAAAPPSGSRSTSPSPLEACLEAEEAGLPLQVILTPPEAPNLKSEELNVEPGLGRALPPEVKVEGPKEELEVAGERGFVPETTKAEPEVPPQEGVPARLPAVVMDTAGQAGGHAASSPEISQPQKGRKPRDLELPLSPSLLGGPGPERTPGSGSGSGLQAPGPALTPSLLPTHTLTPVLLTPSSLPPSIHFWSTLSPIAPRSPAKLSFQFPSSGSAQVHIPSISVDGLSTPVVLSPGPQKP
# Outline: as §1
# GABPA = target: T3, GABPA (Homo sapiens, UniProt Q06546 1-454); settings: protein: recombinant; tags: N-terminal GST; dsDNA, one strand shown
# T3 sequence: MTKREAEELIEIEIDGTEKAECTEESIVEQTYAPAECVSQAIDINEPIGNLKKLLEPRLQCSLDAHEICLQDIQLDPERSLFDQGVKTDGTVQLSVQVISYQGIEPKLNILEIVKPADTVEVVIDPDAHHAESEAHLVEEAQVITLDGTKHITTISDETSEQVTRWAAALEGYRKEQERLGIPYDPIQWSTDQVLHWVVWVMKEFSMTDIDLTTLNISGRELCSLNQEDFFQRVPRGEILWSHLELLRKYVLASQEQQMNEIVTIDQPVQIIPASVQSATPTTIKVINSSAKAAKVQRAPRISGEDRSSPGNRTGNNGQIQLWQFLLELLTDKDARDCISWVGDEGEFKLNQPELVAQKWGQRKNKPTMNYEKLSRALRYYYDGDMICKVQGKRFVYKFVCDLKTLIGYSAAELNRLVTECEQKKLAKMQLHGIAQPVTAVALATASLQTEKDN
# Outline: as §1
# ERG = target: T4, ERG (Homo sapiens, UniProt P11308 1-479); settings: protein: recombinant; tags: N-terminal GST; dsDNA, one strand shown
# T4 sequence: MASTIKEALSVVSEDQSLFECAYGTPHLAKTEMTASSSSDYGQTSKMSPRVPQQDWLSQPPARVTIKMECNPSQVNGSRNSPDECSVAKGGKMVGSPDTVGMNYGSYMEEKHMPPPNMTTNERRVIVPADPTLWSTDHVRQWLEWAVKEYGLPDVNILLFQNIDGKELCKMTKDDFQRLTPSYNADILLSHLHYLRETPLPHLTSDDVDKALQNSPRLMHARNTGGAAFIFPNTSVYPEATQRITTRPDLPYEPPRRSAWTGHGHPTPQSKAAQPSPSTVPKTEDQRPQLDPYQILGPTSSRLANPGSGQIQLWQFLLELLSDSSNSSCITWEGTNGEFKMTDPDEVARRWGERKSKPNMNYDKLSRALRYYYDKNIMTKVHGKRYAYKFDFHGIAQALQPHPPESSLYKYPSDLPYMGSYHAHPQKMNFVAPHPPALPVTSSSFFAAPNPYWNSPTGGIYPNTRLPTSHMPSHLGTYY
# Outline: as §1
# ELF1 = ELF1 (Homo sapiens, UniProt P32519 1-619); settings: protein: recombinant; tags: N-terminal GST; dsDNA, one strand shown
# Sequence of ELF1 (P32519 whole entry): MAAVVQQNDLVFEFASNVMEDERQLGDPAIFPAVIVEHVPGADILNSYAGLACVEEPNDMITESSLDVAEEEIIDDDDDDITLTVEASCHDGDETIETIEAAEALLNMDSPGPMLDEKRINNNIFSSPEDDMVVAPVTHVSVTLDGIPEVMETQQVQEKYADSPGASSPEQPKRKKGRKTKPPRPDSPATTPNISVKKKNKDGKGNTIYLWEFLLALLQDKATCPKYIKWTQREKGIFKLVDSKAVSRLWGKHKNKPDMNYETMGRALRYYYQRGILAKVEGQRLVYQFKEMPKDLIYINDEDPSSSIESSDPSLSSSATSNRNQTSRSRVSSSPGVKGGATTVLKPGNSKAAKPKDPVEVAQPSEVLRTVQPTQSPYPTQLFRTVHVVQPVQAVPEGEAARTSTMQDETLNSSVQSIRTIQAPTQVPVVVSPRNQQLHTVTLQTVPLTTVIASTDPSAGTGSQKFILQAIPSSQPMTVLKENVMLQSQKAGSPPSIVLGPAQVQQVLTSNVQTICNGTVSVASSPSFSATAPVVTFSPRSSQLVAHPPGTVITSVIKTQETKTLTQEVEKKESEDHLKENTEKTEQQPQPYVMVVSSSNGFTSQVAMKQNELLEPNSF
# Outline: as §1
# EHF = target: T5, EHF (Homo sapiens, UniProt Q9NZC4 1-300); settings: protein: recombinant; tags: N-terminal GST; dsDNA, one strand shown
# T5 sequence: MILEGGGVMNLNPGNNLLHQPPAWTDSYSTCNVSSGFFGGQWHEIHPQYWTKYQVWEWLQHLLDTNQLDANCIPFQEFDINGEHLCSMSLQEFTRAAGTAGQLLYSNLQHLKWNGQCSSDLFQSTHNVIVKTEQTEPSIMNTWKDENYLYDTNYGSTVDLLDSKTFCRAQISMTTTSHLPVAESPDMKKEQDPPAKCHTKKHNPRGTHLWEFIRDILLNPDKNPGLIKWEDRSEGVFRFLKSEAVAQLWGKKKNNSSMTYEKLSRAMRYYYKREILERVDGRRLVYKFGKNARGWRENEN
# Outline: as §1
# SPI1 = SPI1 (Homo sapiens, UniProt P17947 1-270); settings: protein: recombinant; tags: N-terminal GST; dsDNA, one strand shown
# Outline: as §1
# SPIB = SPIB (Homo sapiens, UniProt Q01892 1-262); settings: protein: recombinant; tags: N-terminal GST; dsDNA, one strand shown
# Sequence of SPIB (Q01892 whole entry): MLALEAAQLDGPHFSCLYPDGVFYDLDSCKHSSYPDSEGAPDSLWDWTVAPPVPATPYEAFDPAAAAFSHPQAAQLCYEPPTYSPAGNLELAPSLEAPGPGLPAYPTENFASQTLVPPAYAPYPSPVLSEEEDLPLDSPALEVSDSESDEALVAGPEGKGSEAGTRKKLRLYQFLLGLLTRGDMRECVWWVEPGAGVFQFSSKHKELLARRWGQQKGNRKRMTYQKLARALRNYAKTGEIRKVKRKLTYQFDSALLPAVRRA
# Outline: as §1
# ELK3 = target: T6, ELK3 (Homo sapiens, UniProt P41970 1-407); settings: protein: recombinant; tags: N-terminal GST; dsDNA, one strand shown
# T6 sequence: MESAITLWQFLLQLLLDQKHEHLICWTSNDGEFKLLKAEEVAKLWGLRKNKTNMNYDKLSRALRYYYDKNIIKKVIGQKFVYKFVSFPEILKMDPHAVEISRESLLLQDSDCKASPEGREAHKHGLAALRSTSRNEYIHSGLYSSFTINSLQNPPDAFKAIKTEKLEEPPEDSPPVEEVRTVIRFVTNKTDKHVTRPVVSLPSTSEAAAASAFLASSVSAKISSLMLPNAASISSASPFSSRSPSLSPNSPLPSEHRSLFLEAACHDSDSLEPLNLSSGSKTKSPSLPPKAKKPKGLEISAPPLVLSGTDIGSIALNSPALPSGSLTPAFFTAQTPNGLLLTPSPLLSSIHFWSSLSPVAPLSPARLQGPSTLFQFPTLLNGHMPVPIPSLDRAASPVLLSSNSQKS
# Outline: as §1
# FEV = target: T7, FEV (Homo sapiens, UniProt Q99581 1-238); settings: protein: recombinant; tags: N-terminal GST; dsDNA, one strand shown
# T7 sequence: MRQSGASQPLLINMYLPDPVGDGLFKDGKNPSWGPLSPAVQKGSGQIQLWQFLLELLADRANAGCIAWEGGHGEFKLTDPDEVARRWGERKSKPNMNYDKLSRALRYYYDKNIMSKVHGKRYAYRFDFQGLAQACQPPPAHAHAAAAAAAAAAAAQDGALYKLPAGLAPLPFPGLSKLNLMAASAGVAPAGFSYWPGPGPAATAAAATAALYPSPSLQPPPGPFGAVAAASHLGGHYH
# Outline: as §1
# ETV5 = ETV5 (Homo sapiens, UniProt P41161 1-510); settings: protein: recombinant; tags: N-terminal GST; dsDNA, one strand shown
# Sequence of ETV5 (P41161 whole entry): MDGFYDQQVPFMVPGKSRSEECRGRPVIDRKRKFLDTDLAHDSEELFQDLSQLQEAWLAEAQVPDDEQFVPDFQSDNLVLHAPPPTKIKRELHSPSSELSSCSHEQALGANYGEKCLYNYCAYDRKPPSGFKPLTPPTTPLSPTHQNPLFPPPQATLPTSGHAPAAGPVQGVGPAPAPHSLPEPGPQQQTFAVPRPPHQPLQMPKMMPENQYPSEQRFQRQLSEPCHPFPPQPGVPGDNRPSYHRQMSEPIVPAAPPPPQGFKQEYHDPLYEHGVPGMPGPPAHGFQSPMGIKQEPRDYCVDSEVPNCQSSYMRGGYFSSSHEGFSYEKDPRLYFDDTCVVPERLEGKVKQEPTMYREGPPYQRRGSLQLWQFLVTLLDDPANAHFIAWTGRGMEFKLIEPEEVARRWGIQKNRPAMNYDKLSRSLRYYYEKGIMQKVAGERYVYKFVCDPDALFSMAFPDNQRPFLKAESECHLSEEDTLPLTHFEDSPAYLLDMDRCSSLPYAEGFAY
# Outline: as §1
# HSF1 = HSF1 (Homo sapiens, UniProt Q00613 1-529); settings: protein: recombinant; tags: N-terminal GST; chain copies: 3; dsDNA, one strand shown
# Sequence of HSF1 (Q00613 whole entry): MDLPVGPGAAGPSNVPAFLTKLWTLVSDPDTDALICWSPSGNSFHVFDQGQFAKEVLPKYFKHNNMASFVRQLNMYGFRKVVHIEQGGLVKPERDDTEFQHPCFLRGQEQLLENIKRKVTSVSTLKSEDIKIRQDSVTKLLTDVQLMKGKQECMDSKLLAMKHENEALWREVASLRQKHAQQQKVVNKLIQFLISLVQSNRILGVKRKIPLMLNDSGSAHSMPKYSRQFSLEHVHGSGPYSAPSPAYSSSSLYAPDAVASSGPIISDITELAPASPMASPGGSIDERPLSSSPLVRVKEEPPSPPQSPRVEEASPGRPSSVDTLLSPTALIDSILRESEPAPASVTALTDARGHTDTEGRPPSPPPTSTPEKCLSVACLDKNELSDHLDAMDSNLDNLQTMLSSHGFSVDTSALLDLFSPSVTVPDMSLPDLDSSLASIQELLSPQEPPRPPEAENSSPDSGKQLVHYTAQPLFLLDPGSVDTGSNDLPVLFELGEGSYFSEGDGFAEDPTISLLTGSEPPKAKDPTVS
# Outline: as §1
# SPIC = target: T8, SPIC (Homo sapiens, UniProt Q8N5J4 1-248); settings: protein: recombinant; tags: N-terminal GST; dsDNA, one strand shown
# T8 sequence: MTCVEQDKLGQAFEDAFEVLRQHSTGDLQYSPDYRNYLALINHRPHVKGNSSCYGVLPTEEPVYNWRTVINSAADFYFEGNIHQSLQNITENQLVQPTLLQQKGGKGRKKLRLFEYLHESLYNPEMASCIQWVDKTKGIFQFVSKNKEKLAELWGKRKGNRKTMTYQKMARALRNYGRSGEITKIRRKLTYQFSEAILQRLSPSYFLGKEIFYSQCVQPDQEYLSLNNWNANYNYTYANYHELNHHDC
# Outline: as §1
# ELF4 = ELF4 (Homo sapiens, UniProt Q99607 1-663); settings: protein: recombinant; tags: N-terminal GST; dsDNA, one strand shown
# Sequence of ELF4 (Q99607 whole entry): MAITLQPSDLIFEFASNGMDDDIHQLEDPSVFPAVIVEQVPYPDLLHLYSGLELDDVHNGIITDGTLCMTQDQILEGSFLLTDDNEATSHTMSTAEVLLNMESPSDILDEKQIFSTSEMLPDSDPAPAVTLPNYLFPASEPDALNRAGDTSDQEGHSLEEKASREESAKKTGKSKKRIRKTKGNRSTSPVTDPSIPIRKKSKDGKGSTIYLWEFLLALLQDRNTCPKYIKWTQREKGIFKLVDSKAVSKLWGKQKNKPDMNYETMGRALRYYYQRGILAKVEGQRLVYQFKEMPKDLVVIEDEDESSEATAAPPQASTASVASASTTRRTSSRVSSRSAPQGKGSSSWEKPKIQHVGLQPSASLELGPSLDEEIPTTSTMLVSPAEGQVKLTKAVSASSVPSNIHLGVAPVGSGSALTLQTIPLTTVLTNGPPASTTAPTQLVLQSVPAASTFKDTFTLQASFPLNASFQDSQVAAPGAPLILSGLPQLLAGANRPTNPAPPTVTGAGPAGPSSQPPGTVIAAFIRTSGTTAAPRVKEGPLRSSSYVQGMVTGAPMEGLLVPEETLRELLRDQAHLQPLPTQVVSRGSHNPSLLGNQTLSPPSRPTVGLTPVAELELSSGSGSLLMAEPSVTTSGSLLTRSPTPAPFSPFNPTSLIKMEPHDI
# Outline: as §1
# ELK4 = target: T9, ELK4 (Homo sapiens, UniProt P28324-2 1-405); settings: protein: recombinant; tags: N-terminal GST; dsDNA, one strand shown
# T9 sequence: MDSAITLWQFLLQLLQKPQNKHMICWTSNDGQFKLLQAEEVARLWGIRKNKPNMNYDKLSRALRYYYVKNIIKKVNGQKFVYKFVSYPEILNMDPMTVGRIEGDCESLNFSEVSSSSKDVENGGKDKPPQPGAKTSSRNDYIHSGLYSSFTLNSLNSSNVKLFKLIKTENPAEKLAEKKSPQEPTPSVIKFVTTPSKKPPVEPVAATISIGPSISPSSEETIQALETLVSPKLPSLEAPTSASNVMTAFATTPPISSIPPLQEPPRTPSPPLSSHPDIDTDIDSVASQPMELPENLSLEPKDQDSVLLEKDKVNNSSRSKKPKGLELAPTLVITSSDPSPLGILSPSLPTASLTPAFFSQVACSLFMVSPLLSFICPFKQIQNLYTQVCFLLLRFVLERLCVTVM
# Outline: as §1
# ETV2 = target: T10, ETV2 (Homo sapiens, UniProt O00321 1-342); settings: protein: recombinant; tags: N-terminal GST; dsDNA, one strand shown
# T10 sequence: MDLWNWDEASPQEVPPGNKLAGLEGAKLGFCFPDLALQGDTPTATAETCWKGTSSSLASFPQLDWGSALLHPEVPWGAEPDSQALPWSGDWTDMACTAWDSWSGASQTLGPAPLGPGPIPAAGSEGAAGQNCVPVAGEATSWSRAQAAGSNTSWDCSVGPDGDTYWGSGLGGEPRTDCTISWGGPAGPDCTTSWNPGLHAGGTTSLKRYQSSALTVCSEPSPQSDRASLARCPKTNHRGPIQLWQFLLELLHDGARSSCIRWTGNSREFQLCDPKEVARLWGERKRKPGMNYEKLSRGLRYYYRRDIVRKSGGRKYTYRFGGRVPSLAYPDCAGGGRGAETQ
# Outline: as §1
# ELF3 = target: T11, ELF3 (Homo sapiens, UniProt P78545 1-371); settings: protein: recombinant; tags: N-terminal GST; dsDNA, one strand shown
# T11 sequence: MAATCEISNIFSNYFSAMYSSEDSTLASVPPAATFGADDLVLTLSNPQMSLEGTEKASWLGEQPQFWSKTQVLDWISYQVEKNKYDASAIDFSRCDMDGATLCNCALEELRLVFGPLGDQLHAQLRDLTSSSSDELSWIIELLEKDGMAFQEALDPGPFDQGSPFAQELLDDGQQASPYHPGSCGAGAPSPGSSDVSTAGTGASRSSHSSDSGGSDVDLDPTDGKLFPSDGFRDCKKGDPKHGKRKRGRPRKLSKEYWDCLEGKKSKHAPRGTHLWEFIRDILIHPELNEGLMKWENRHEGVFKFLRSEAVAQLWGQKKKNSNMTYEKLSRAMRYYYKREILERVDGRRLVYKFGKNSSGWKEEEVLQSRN
# Outline: as §1
# CRX = CRX (Homo sapiens, UniProt O43186 1-299); settings: protein: recombinant; tags: N-terminal GST; dsDNA, one strand shown
# Sequence of CRX (O43186 whole entry): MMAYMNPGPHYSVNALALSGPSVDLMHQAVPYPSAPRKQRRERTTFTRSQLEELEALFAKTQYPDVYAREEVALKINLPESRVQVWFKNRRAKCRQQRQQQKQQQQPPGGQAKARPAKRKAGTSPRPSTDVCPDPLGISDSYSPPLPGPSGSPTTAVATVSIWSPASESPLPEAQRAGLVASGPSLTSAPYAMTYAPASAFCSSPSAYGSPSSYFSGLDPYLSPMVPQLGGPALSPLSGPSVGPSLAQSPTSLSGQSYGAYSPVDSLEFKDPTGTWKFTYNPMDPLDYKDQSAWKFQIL
# Outline: as §1
# ETV1 = ETV1 (Homo sapiens, UniProt P50549 1-477); settings: protein: recombinant; tags: N-terminal GST; dsDNA, one strand shown
# Sequence of ETV1 (P50549 whole entry): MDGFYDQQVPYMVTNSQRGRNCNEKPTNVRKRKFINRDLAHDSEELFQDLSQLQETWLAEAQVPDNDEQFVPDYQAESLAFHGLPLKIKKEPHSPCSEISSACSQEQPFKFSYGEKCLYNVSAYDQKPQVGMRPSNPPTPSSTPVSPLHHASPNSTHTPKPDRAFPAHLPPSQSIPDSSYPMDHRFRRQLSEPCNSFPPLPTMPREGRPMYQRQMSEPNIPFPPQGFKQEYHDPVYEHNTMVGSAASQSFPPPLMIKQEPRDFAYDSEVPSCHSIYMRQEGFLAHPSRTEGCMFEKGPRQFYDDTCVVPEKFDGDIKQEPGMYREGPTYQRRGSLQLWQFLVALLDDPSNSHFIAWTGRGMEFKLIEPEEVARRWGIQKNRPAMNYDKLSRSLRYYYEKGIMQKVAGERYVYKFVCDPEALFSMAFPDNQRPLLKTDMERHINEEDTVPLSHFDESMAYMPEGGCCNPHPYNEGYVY
# Outline: as §1
sequence,measurement,setting,value
CTGGAA,binding signal,FLI1,"1.22 fold enrichment (6-mer frequency, TF over GST control)"
same,binding signal,ELK1,"1.25 fold enrichment (6-mer frequency, TF over GST control)"
same,binding signal,GABPA,"1.33 fold enrichment (6-mer frequency, TF over GST control)"
same,binding signal,ERG,"1.27 fold enrichment (6-mer frequency, TF over GST control)"
same,binding signal,ELF1,"1.19 fold enrichment (6-mer frequency, TF over GST control)"
same,binding signal,EHF,"1.2 fold enrichment (6-mer frequency, TF over GST control)"
same,binding signal,SPI1,"1.26 fold enrichment (6-mer frequency, TF over GST control)"
same,binding signal,SPIB,"1.31 fold enrichment (6-mer frequency, TF over GST control)"
same,binding signal,ELK3,"1.31 fold enrichment (6-mer frequency, TF over GST control)"
same,binding signal,FEV,"1.2 fold enrichment (6-mer frequency, TF over GST control)"
same,binding signal,ETV5,"1.29 fold enrichment (6-mer frequency, TF over GST control)"
same,binding signal,HSF1,"4.43 fold enrichment (6-mer frequency, TF over GST control)"
same,binding signal,SPIC,"1.2 fold enrichment (6-mer frequency, TF over GST control)"
same,binding signal,ELF4,"1.23 fold enrichment (6-mer frequency, TF over GST control)"
same,binding signal,ELK4,"1.08 fold enrichment (6-mer frequency, TF over GST control)"
same,binding signal,ETV2,"1.43 fold enrichment (6-mer frequency, TF over GST control)"
same,binding signal,ELF3,"1.11 fold enrichment (6-mer frequency, TF over GST control)"
same,binding signal,CRX,"1.89 fold enrichment (6-mer frequency, TF over GST control)"
same,binding signal,ETV1,"1.32 fold enrichment (6-mer frequency, TF over GST control)"

# Source: publication PMC7862700, “An all-to-all approach to the identification of sequence-specific readers for epigenetic DNA modifications on cytosine”
